High-throughput results: PubChem, several laboratories
GIRK2 act: activators of NPY4-receptor-primed GIRK2 channels, summary, cell-based, HEK293, thallium flux; activation (% efficacy), % for hits at 75 µM; G protein-activated inward rectifier potassium channel 2 (Homo sapiens), P48051; HEK293 GIRK2/NPY4 cells, thallium flux fluorescence; 34,000 tested, under 10 active;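 active = primary screen hit, no activity in plain HEK293 cells, and in GIRK2-only cells above 5% efficacy rising with concentration; inactive = the rest, including fluorescent compounds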;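 note: efficacy is normalized control-subtracted fluorescence 15 s after thallium addition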
AMPAR-TARP mod: modulators of GluA2-stargazin AMPA receptor complexes, primary screen, cell-based, membrane potential dye | Voltage-dependent calcium channel gamma-2 subunit (Mus musculus) + Glutamate receptor 2 … | HEK293 GluA2+stargazin, membrane potential dye (FDSS), glutamate EC50; hits were called plate by plate, in both directions | calls only at 30 µM | 3.5% of 40,000 active;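 active = any of four per-well response measures lying three or more SD from its plate-wide compound average, in either direction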
Calls only; . = inactive; / = not tested or not shown; + = active, no number. The sample as a whole holds a higher share of hits than the screen did.

SMILES	GIRK2 act	AMPAR-TARP mod
N#Cc1cccc(C(=O)NCC(O)c2ccsc2)c1 (configuration not stated)	.	.
CSc1nc2n(n1)C(c1ccc(C)o1)C(C(N)=O)=C(C)N2 (configuration not stated)	.	.
O=C(NCCOc1ccc2nnc(-c3ccccc3)n2n1)Nc1cccs1	.	+
CCOC(=O)c1sc2cccc(F)c2c1S(=O)(=O)Nc1cc(OC)cc(OC)c1	/	.
COc1ccc(CCC(=O)Nc2ccc(N3CCCCC3=O)c(OC)c2)cc1	.	.
O=C(Cc1ccc(NS(=O)(=O)c2ccc3c(c2)OCCO3)cc1)NCc1cccs1	.	.
O=C(NCC(c1ccco1)N1CCOCC1)NC1CCCCC1 (configuration not stated)	.	.
COc1ccccc1NC(=O)c1ccc(=O)n(Cc2cccc([N+](=O)[O-])c2)c1	.	.
COC(=O)Cn1c(=O)c2c(nc3n(-c4cc(C)cc(C)c4)c(-c4ccccc4)cn23)n(C)c1=O	/	.
Cc1ccc(S(=O)(=O)Nc2ccc3c(c2)N(S(=O)(=O)c2ccc(C)cc2)CCC3)cc1	.	.
Cc1ccc(Cl)cc1NC(=O)Cn1c(=O)n(C2CC2)c(=O)c2nscc21	.	+
Cn1c(=O)c2cc(C(=O)NCCC(c3ccccc3)c3ccccc3)sc2n(C)c1=O	.	.
O=c1c(O)c(-c2ccccc2)oc2ccccc12	/	.
Cc1ccnc(Nc2ccc(NCCNC(=O)Nc3ccc(F)cc3)nn2)c1	.	.
COc1ccccc1C1(CNC(=O)Nc2cccc(C(F)(F)F)c2)CCOCC1	.	.
Cc1cc(N(C)C)nc(NCCNC(=O)c2ccc(Br)o2)n1	.	/
CC1CCCC1OCC(O)CN1CCN(Cc2ccc3c(c2)OCO3)CC1 (configuration not stated)	/	.
CS(=O)(=O)N1CCC(CNC(=O)C(=O)NCCc2ccccc2)CC1	.	.
O=C(Cc1csc(NC(=O)c2ccc(=O)[nH]c2)n1)Nc1ccc(OC(F)(F)F)cc1	.	.
COc1cc(/C=C/c2ccc3cccc(O)c3n2)cc(Br)c1O	/	+
CCS(=O)(=O)N1CCCc2cc(NC(=O)Nc3cc(Cl)ccc3OC)ccc21	.	+
CCOCCCNS(=O)(=O)c1cc(Cl)c(C)cc1OC	/	+
COc1cc(OC)cc(-c2noc(Cn3c(=O)[nH]c4cc5c(cc4c3=O)OCO5)n2)c1	.	.
O=C(Nc1ccccc1)Nc1ccc2c(c1)N(C(=O)c1ccccc1)CCC2	.	/
COc1ccc(C(CNC(=O)C2CCCCC2)N2CCOCC2)cc1 (configuration not stated)	/	+
SMILES	GIRK2 act	AMPAR-TARP mod
Cc1cc(N(C)C)nc(Nc2ccc(NC(=O)c3ccc4c(c3)OCO4)cc2)n1	/	+
CCN1C(=O)N(c2cc(C)ccc2C)C2CS(=O)(=O)CC21 (configuration not stated)	.	.
O=c1nc(SCc2cccc([N+](=O)[O-])c2)c2c(n1CC1CCCO1)CCC2 (configuration not stated)	.	.
COc1ccc(-c2nnc3ccc(OCCNC(=O)C4CC4)nn23)cc1	.	+
CCS(=O)(=O)N1CCCc2cc(NC(=O)NCc3ccccc3)ccc21	.	.
Cc1ccnc(Nc2ccc(NCCNS(=O)(=O)c3ccc(F)cc3)nn2)c1	.	+
COc1ccc(F)cc1S(=O)(=O)NCC1COC2(CCCCC2)O1 (configuration not stated)	.	.
O=C(Cc1cc(-c2ccc(F)cc2F)on1)Nc1ccon1	.	.
COc1ccccc1NC(=O)CSc1nc(-c2ccccc2)[nH]c1S(=O)(=O)c1ccccc1	.	+
COc1cc([N+](=O)[O-])cc2sc(NC(=O)c3ccc(S(=O)(=O)N(C)C4CCCC4)cc3)nc12	/	+
O=C(O)CCN1CCN(Cc2ccccc2)CC1	.	.
COc1ccc(C)cc1S(=O)(=O)Nc1ccc2c(c1)N(C(=O)C(C)(C)C)CC2	.	.
CCc1ccc(S(=O)(=O)NCCOc2ccc3nnc(C)n3n2)s1	.	.
CN(C)c1ccc(-c2noc(-c3cc4ccc(O)cc4oc3=O)n2)cc1	.	+
O=C(Nc1nnc(-c2ccc(Br)s2)o1)c1ccc(Cl)s1	.	+
COc1ccc(-n2c(COc3ccc4c(c3)OCO4)nnc2SCC(=O)c2ccccc2)cc1	/	.
C/C(Cl)=C\Cn1c(NCc2ccco2)nc2c1c(=O)n(C)c(=O)n2C	/	.
Cc1ccc(S(=O)(=O)N2CCCc3ccc(NS(=O)(=O)c4ccccc4)cc32)cc1	.	+
NC(=O)C1CCN(c2oc(-c3ccccc3F)nc2S(=O)(=O)c2ccc(F)cc2)CC1	.	.
CC1CCCCN1C(=O)CSc1nc(-c2ccccc2)[nH]c1S(=O)(=O)c1ccccc1 (configuration not stated)	.	+
CCNc1cc(NCCNC(=O)c2ncccn2)nc(C)n1	.	+
